The campaign covered roughly 52,000 compounds. About 4,300 (8.3%) were called active. Cut-off read from the data, not from the text of the source: active = survival mostly below about 52% (no sharp cut-off); inactive = mostly above about 56%. For the sample, actives were picked, then their nearest neighbours and some compounds at random.
Each compound was assayed on DeltatarO mutant (assay: growth inhibition of S. aureus wild type versus tarO mutant, primary screen, teichoic acid synthesis inhibitors, RN4220, OD600 (AID 463173)). Settings: OD600, 18 h, active compounds read low, screened at 18.75 µg/mL (by protocol).
In the case of `CCOC(=O)C1=C(CN2CCN(c3ccccc3F)CC2)NC(=O)NC1c1ccc(OC)cc1` (centres undefined), the survival is reported as 70% (inactive).
With `Cc1ccc(Cn2nnc3sc4c(c3c2=O)CCC(C)C4)cc1` (centres undefined) the survival was 54% (active).
For `CCc1cccc(C)c1NC(=O)Cn1cc2c(n1)CCCC2`, the survival was 99% (inactive).
In the case of `CCOC(=O)C1CC1c1ccccc1` (centres undefined), the survival is reported as 81% (inactive).
In the case of `O=C(COc1ccc(F)cc1)Nc1ccc2nc(SCC(=O)N3CCCC3)sc2c1`, the survival is reported as 91% (inactive).
`CCOC(=O)C1CCN(C(=O)CN(c2cc(Cl)ccc2OC)S(C)(=O)=O)CC1` was tested, and the survival was 95% (inactive).
For `CCOc1ccccc1CNC(=O)C1CCN(C(=O)N2CC(CC)Oc3ccc(C)cc32)CC1` (centres undefined), the survival was 71% (inactive).
For `CCc1ccc(OCC(=O)Nc2cc3oc4ccccc4c3cc2OC)c(Br)c1`, the survival was 123% (inactive).
With `O=C(Nc1ccccc1C(=O)OCc1cc(=O)n2c3c(sc2n1)CCCC3)c1ccc(Cl)cc1` the survival was 0% (active).
For `CCCCn1c(NCc2ccc(OC)cc2O)nc2ccccc21`, the survival was 66% (inactive).
`CCCOc1ccc(C(=O)NCC(c2ccc(OC)cc2)N2CCCCC2)cc1` (centres undefined) was tested, and the survival was 84% (inactive).
With `Cc1cc(C)c(NC(=O)c2cc(S(=O)(=O)NCCC3=CCCCC3)ccc2F)c(C)c1` the survival was 85% (inactive).
With `CCOc1ccc(NCc2n[nH]c(=S)n2-c2ccc(C)cc2)cc1` the survival was 90% (inactive).
In the case of `Cc1ccc(S(=O)(=O)CCc2nnc(NC(=O)C3CCCN3C(=O)NC3CCCCC3)s2)cc1` (centres undefined), the survival is reported as 72% (inactive).
For `CCc1ccc(N2CC(C)Cn3c2nc2c3c(=O)n(CC(=O)O)c(=O)n2C)cc1` (centres undefined), the survival was 77% (inactive).
For `CCCCOc1ccc(C2C(C(=O)Nc3ccccc3OC)=C(C)Nc3nnnn32)cc1OC` (centres undefined), the survival was 85% (inactive).
With `Cc1cc(C)c(NC(=O)CSc2nccn2-c2cccc(Cl)c2)c(C)c1` the survival was 73% (inactive).
With `Cc1ccc(Cn2c(-c3ccccc3)nc3ccccc32)cc1` the survival was -2% (active).
`COc1ccc(-c2c(C)c3cc(OC(=O)N4CCOCC4)ccc3oc2=O)cc1OC` was tested, and the survival was 47% (active).
`CCC1=NN(C(=O)c2ccccc2O)C(O)(c2ccccc2)C1` (centres undefined) was tested, and the survival was 1% (active).
In the case of `Cc1ccc(C)c(N2CCN(C(=O)C3CCN(C(=O)c4cc5sccc5n4C)CC3)CC2)c1`, the survival is reported as 54% (inactive).
In the case of `Cc1ccc(-n2nc(CO)c(C(=O)NC(C)CCCc3ccccc3)n2)cc1C` (centres undefined), the survival is reported as 94% (inactive).
In the case of `Clc1ccccc1Cn1c(-c2cccs2)nc2ccccc21`, the survival is reported as 11% (active).
With `CCOc1cccc2sc(NC(=O)c3ccc(S(=O)(=O)N4CCCCC4C)cc3)nc12` (centres undefined) the survival was 37% (active).
`COc1ccc(-c2noc(-c3ccc(N4CCCC4)c([N+](=O)[O-])c3)n2)cc1` was tested, and the survival was 108% (inactive).
For `Cc1ccc(NC(=O)C2CCCN(S(=O)(=O)c3cccc4cccnc34)C2)cc1` (centres undefined), the survival was 102% (inactive).
`COc1ccc(NC(=O)c2sc3nc(-c4ccc(OC)cc4)cc(C(F)(F)F)c3c2N)cc1` was tested, and the survival was 56% (inactive).
In the case of `CCOC(=O)c1cnc2ccc(C(=O)OC)cc2c1Nc1ccc(N2CCOCC2)cc1`, the survival is reported as 144% (inactive).
For `Cc1ccc(Nc2c(-c3ccccc3O)nc3cc(C)ccn23)cc1`, the survival was 78% (inactive).
For `CC(CCc1ccccc1)NC(=O)Cn1c(=O)nc(-c2ccccc2)c2ccccc21` (centres undefined), the survival was 99% (inactive).
With `Cc1ccccc1NS(=O)(=O)c1ccc(Br)s1` the survival was 109% (inactive).
In the case of `C=CCNC(=O)C(C)N1CCN(C)CC1` (centres undefined), the survival is reported as 73% (inactive).
With `O=C(Nc1ccccc1C(=O)O)c1cccc(S(=O)(=O)N2CCCC2)c1` the survival was 87% (inactive).
`C=CCSc1nc2sc3c(c2c(=O)n1CC=C)CCCC3` was tested, and the survival was 98% (inactive).
`Cc1ccc(S(=O)(=O)NCc2nc3cccnc3n2Cc2ccccc2Cl)c(C)c1` was tested, and the survival was 89% (inactive).
With `CCOC(=O)c1c(-c2ccc(C)cc2C)csc1NC(=O)c1ccccc1Cl` the survival was 47% (inactive).
With `COc1ccccc1NC(=O)CSc1nc2nccnc2c(=O)n1CCc1c[nH]c2ccccc12` the survival was 38% (active).
For `COc1cccc2c1Oc1nc(-c3ccccc3)nc(SCC(=O)Nc3ccccc3)c1C2`, the survival was 81% (inactive).
For `Cc1ccc(C)c(NS(=O)(=O)c2cc3c(cc2Cl)NC(=O)CO3)c1`, the survival was 85% (inactive).
In the case of `Cc1ccc(C(=O)Nc2c(-c3ccccc3)nc3ccccn23)cc1C`, the survival is reported as 34% (active).
For `Cc1ccc(C(=O)Nc2nc3nc(C)cc(=O)n3[nH]2)cc1`, the survival was 91% (inactive).
With `CCc1nnc2c3ccccc3nc(Nc3ccc(F)cc3C)n12` the survival was 39% (active).
In the case of `CC1CCCC(C)N1C(=O)CN1CCC(N2CCCCC2)CC1` (centres undefined), the survival is reported as 94% (inactive).
For `Cc1oc(CC(C)C)cc1C(=O)O`, the survival was 104% (inactive).
For `O=C(OCc1cc(=O)n2c3c(sc2n1)CCCC3)c1cccc(NC(=O)c2ccccc2F)c1`, the survival was 115% (inactive).
`COc1ccc(NC(=O)Cn2c(=O)n(CCc3ccccc3)c(=O)c3sc4ccccc4c32)cc1` was tested, and the survival was 76% (inactive).
With `COC(=O)c1c(-c2ccc(Cl)cc2)noc1N1CCN(c2cccc(C)c2C)CC1` the survival was 79% (inactive).
In the case of `CC(C)CCNC(=O)c1ccc(Cn2c(SCC(N)=O)nc3ccccc3c2=O)cc1`, the survival is reported as 46% (active).
In the case of `COc1ccc(C)cc1NC(=O)CSc1nc(=O)n(Cc2ccco2)c2c1CCC2`, the survival is reported as 116% (inactive).
`Cc1ccc2nc(Cl)c3cc(C(=O)N(C)C4CCCCC4)sc3c2c1` was tested, and the survival was 46% (inactive).
For `FC(F)(F)c1ccc2c(c1)ncc1c(-c3ccccc3)nn(-c3ccccc3)c12`, the survival was 125% (inactive).
In the case of `O=C(Cc1ccccc1)NC1CCS(=O)(=O)C1` (centres undefined), the survival is reported as 97% (inactive).
`Cc1csc2nc(-c3ccc(NS(=O)(=O)c4cc(F)ccc4F)cc3)cn12` was tested, and the survival was 87% (inactive).
`CCOC(=O)CSc1nc2c([nH]c3ccccc32)c(=O)n1-c1ccc(OCC)cc1` was tested, and the survival was 99% (inactive).

From PubChem BioAssay AID463173 (ICCB-Longwood Screening Facility, Harvard Medical School, 2010)
